S2 tox – cell viability loss in ATXN counter-screen; Potency, µM (titrated, usually from 56.7 µM), actives largely listed as cytotoxic; S2 cells (HEK-293 line with an ATXN2-luciferase reporter) viability, CellTiter-Fluor protease fluorescence, 24 h; AID 651635; actives 0.49% (n = 400,000); also: nearly all actives have a fitted effect of over 40% in size
HT1080 IDH1KD tx – kills HT-1080 cells with IDH1 knockdown; HT-1080 IDH1 knockdown viability, ATP luminescence, 48 h; Potency, µM (doses to about 46.1 µM), inactives show top-dose activity, negative = toxicity, most hits filed as cytotoxic; actives 2% (n = 360,000);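 also: 0% = DMSO wells and -100% = cell-free medium wells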
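Viability of IDH1-knockdown HT-1080 fibrosarcoma cells was assessed by CellTiter-Glo after 48 h at 37 °C with titrated compound; concentration-effect curves were classified by fit quality and response size.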
HT1080-NT tox – kills 2HG-producing HT-1080-NT fibrosarcoma cells | HT-1080-NT fibrosarcoma viability, CellTiter-Glo ATP luminescence, 48 h | Potency, µM (series often up to 46.1 µM), inactives show top-dose activity, negative = less viability, most hits filed as cytotoxic | actives 1.6% (n = 360,000) | AID 686970;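 also: NT is the 2HG producing partner of a matched IDH1 knockdown line; 0% = DMSO-treated cells and -100% = media-only wells without cells; nearly all actives have a fitted effect of over 55% in size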
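750 cells/well, RPMI + 5% FBS; 2 h settle, compound pin-transfer, 48 h at 37 degrees C. CellTiter-Glo 10 min RT, luminescence. Normalized to DMSO and media-only wells.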
ATXN2 expr inh – inhibitors of ATXN2 expression. HEK-293 ATXN2-luciferase reporter, luminescence, 24 h. Potency, µM (doses to about 57 µM), for the others: top-dose activity change, negative = inhibition, hits mostly inhibitors. actives 0.72% (n = 360,000). AID 1745845; also: % is scaled to controls: 0 for no effect and ±100 for the full control effect; nearly all actives have a fitted effect of over 55% in size
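ATXN2-luciferase reporter cells (luciferase flanked by upstream and downstream ATXN2 gene portions) were treated 24 h at 37 °C with compounds at up to 57 uM. SteadyGlo luminescence gave expression; GF-AFC fluorescence gave viability.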
HepG2 viability – counter-screen for TGF-b inhibitors: cytotoxicity in HepG2 cells; AID 588856; HepG2 CAGA-GFP viability, ATP luminescence, 18 h; Potency, µM (top dose mostly 46.1 µM), for inactives: at the highest dose activity change, negative = cytotoxicity, usual class: cytotoxic; actives 0.76% (n = 410,000)
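CellTiter-Glo luminescence gave cytotoxicity after 18 hours at 37 degrees C. The cells were HepG2 CAGA-GFP in 1% FBS DMEM, stimulated with 500 pg/mL TGF-beta after compound addition. %Activity was normalised to no-cell wells (complete cell-killing) and DMSO (no toxicity), and curves were fitted and classified.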
TGFb SMAD3 inh – TGF-b pathway inhibition; actives 1.2% (n = 410,000); HepG2 CAGA-GFP TGF-b/SMAD3 reporter, GFP fluorescence, 18 h; TGF-beta stimulated, 500 pg/mL final; Potency, µM (titrated, usually from 46.1 µM), for inactives: top-dose activity, negative = inhibition, hits mostly inhibitors; also: % is scaled to controls: 0 for no effect and ±100 for the full control effect; nearly all actives have a fitted effect of over 65% in size
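HEPG2 CAGA-GFP, 1000 cells/well; 2 h settle, 37 C; cpd via pin tool; TGF-b 500 pg/mL final; 18 h, 37 C; GFP imaging ex488/em500-530; %Activity normalised to -TGF-b and +DMSO controls; CRC fit, curve class.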
Active calls of the source: *; i = inactive; ? = inconclusive; . = no result shown; ! = repeats disagree; [ ] = another dose, or the depositor's remark. Shown are actives, neighbours in structure and some others; about 3.9% of the full set was active somewhere. Calls follow the shape of the dose curve; as a rule, active = well fitted curve in the direction sought with a large enough effect; inconclusive = small, poorly fitted or top-dose-only effect, or another doubt; inactive = no such curve, though single readings can be large; an effect the other way counts as inactive or inconclusive. Potency is read from the fitted curve at half-maximal effect.

SMILES	S2 tox	HT1080 IDH1KD tx	HT1080-NT tox	ATXN2 expr inh	HepG2 viability	TGFb SMAD3 inh
CCCC(=O)NC(c1ccc(C(C)C)cc1)c1ccc2cccnc2c1O (configuration not stated)	i	?	-9%	?	-30%	-26%
Cc1ccc(O)c2ncccc12	?	.	.	16µM*	.	.
CCNC(=O)Nc1ccc2ncc(Nc3ccc(C)cc3)nc2n1	.	.	.	-24%	.	.
COc1ccc(CNC(C)CCc2ccccc2)cc1 (configuration not stated)	i	-18%	-17%	-11%	0%	9%
CCC1=Nc2cc(C(=O)NC3CCCC3)ccc2Sc2ccc(Cl)cc21	?	.	.	-13%	-39%	?
COc1cc(OC)cc(C(=O)NNC(=O)c2ccc3ccccc3n2)c1	?	21µM*	?	?	-51%	?
COc1ccc(-c2ocnc2C(=O)NCc2nn(-c3ccccc3)nc2C)cc1	i	16µM*	?	.	-35%	?
CCOC(=O)CS(=O)(=O)c1ccccc1	i	7%	6%	4%	3%	-5%
COc1cccc(CNc2ncnc3c2nnn3C)c1	.	.	.	.	-11%	1%
O=C(COc1ccccc1C(=O)Nc1cccnc1)Nc1ccc(Br)cc1	.	.	.	.	4%	3%
Oc1cccc(C(O)CNCc2ccc(-c3ccccc3)cc2)c1 (configuration not stated)	?	21µM*	16µM*	?	-105%	?
COc1ccc(CNCCc2ccc(Cl)cc2)cc1OCc1ccccc1	?	?	?	-31%[11.3 µM]	-92%	?
O=S(=O)(Nc1nc2ccccc2nc1Cl)c1ccc(Br)cc1	i	-4%	-16%	.	-46%	13µM*
C[C@@H](CSc1ccc(Br)cc1)CN1CC[C@H](NC(=O)OCc2ccccc2)CCC1=O	?	-28%	-19%	-39%	-24%	11µM*
COc1ccc(S(=O)(=O)N2CCCOC2CNC(=O)C(=O)NCCCN2CCOCC2)cc1C (configuration not stated)	i	-2%	-11%	0%	1.4µM*	-8%
Cc1cccc(NC(=O)CSc2ncc(-c3ccc(Br)cc3)[nH]2)c1	?	.	.	?	13µM*	?
COc1ccc(C(=O)c2ccc(OC)cc2OC)cc1	i	12µM*	23µM*	36%	1%	-14%
CNC(=O)c1ccc(CSc2nc3ccncc3n2Cc2ccc(C)cc2)cc1	i	.	.	-7%	-42%	?
Cc1ccc(C)c(OCC(O)CN2CCC(CN3C(=O)c4cccc5cccc(c45)C3=O)CC2)c1 (configuration not stated)	.	0%	0%	28µM*	-26%	?
CC(=O)Nc1ccc(/C=C/C(=O)c2ccc(-n3nncc3-c3ccccc3)cc2)cc1	.	.	.	.	-22%	?
Fc1ccc(-c2nc3n(n2)Cc2ccccc2-3)cc1	i	15µM*	26µM*	52%	8.9µM*	?
O=C1CSC2(C(=O)N(Cc3ccccc3F)c3ccccc32)N1c1cccc(C(F)(F)F)c1 (configuration not stated)	i	.	.	?	-11%	11µM*
O=[N+]([O-])c1ccccc1S(=O)(=O)N1CCN(c2nc(-c3cccs3)nc3ccccc23)CC1	.	.	.	.	-1%	11%
Nc1nc(-c2cccs2)c(NC(=O)c2ccccc2)s1	22µM*	?	-29%	?	-74%	?
Cc1cccc(OCCCCn2c(C3CC(=O)N(c4ccc(C)cc4C)C3)nc3ccccc32)c1 (configuration not stated)	?	.	.	?	-109%	10µM*
SMILES	S2 tox	HT1080 IDH1KD tx	HT1080-NT tox	ATXN2 expr inh	HepG2 viability	TGFb SMAD3 inh
CC(=O)c1ccc(-c2ccc3c4c(ccc3c2)OC(CNC(=O)C(C)N2CCOCC2)C4)s1 (configuration not stated)	i	.	.	.	.	.
CCN(CC)C(=O)[C@H]1C[C@H](CC(=O)NCc2ccc(OC)c(OC)c2)C(=O)N2CCc3c([nH]c4cc(-c5ccco5)ccc34)[C@]12C	?	-19%	-3%	?	-57%	13µM*
Cc1cccc(Cn2c(SCc3ccc(C(=O)NCCc4ccccc4)cc3)nc3cccnc32)c1	?	.	.	-5%	-2%	?
COc1ccc(C(=O)N2c3ccccc3C=CC2C#N)cc1 (configuration not stated)	i	-20%	-28%	-13%[11.3 µM]	-1%	-14%
CC(C)N(C(=O)[C@H]1C[C@H](CC(=O)NCc2ccco2)C(=O)N2CCc3c([nH]c4ccc(Cl)cc34)[C@]12C)C(C)C	?	?	?	-36%	-28%	11µM*
CCN(CC)CCN(C(=O)c1cc2c(ccc3ccccc32)oc1=O)c1nc2cc3c(cc2s1)OCCO3	i	?	?	-8%	-84%	13µM*
Cc1ccc(-n2cc(CNCCN3CCOC3=O)c(-c3ccc(F)cc3)n2)cc1	i	-23%	-20%	2%	-30%	?
COc1ccc2nc(NC(=O)c3nc(S(=O)(=O)Cc4ccc(C)cc4)ncc3Cl)sc2c1	.	.	.	.	-100%	4.5µM*
CC(N)c1csc(Nc2cc(Oc3ccccc3)ncn2)n1 (configuration not stated)	i	-22%	?	2%	-8%	-23%
COC(=O)Nc1nc2ccc(SC(C)C)cc2[nH]1	?	1.3µM*	?	10%	-11%	?
CCOC(=O)COc1ccccc1/C=C\[N+](=O)[O-]	.	2.9µM*	8.2µM*	?	8.9µM*	5.6µM*
C[C@@H]1NC(=O)[C@@H](N)CNC(=O)[C@H](C2CCNC(N)=N2)NC(=O)/C(=C/NC(N)=O)NC(=O)[C@H](CNC(=O)C[C@@H](N)CCCN)NC1=O (some centres not stated)	i	.	.	.	.	.
OC(CNCCc1ccccc1)COc1ccc(OCC(O)CNCCc2ccccc2)cc1 (configuration not stated)	?	23µM*	?	28µM*	-90%	?
